The source of these data is PubChem BioAssay (NCI).

About 83,000 compounds went through this panel and 20% of them were active in at least one assay; those are over-represented in the sample as a whole.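 Single-dose data. Exposure time 48 hours. Values below 10 considered active.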 Values without a mark were called inactive. The source made the active and inactive calls.

Test systems include HCT-15 colon; HT29 colon; SNB-75 CNS; SNB-19 CNS; PC-3 prostate; SK-MEL-5 melanoma; UACC-62 melanoma; LOX IMVI melanoma; SK-MEL-28 melanoma; SK-MEL-2 melanoma; EKVX NSCLC; SN12C renal; UO-31 renal; TK-10 renal; ACHN renal; CAKI-1 renal; A498 renal; CCRF-CEM leukemia; MOLT-4 leukemia; U251 CNS.
Holding throughout (test): NCI-60 one-dose screen, 48 h (100 = growth as untreated, 0 = no growth, -100 = all killed)
Holding throughout (conditions): 10 µM unless noted

For `Cc1c([N+](=O)[O-])cc(C(C)(C)C)cc1[N+](=O)[O-]`, the growth in the test on HCT-15 colon was 105%; with HT29 colon, 87.2%; with SNB-75 CNS it was 89.4%; in the test with SNB-19 CNS, 102%; in the test with PC-3 prostate, 95.3%; in the test on SK-MEL-5 melanoma, 99.7%. In addition, the growth in the test with UACC-62 melanoma was 103%; in the test with LOX IMVI melanoma it was 97.2%; in the test on SK-MEL-28 melanoma it was 99.2%; in the test with SK-MEL-2 melanoma, 71.5%; in the test on EKVX NSCLC it was 98.6%; with SN12C renal it was 99.7%. The growth is 98.7% with UO-31 renal; 102% in the test on TK-10 renal; 104% in the test with ACHN renal; 98% with CAKI-1 renal; 93.8% in the test on A498 renal; 106% in the test with CCRF-CEM leukemia. In the test with MOLT-4 leukemia, the growth is 95.9%.

In the case of `Cc1ccc(-c2c(Br)c(OC(=O)CO[C@@H]3C[C@H](C)CC[C@H]3C(C)C)c(-c3ccc(C)cc3C)c(Br)c2OC(=O)CO[C@H]2C[C@@H](C)CC[C@@H]2C(C)C)c(C)c1`, the growth is 99.6% with HCT-15 colon; 103% in the test on HT29 colon; 85.6% in the test with SNB-75 CNS; 101% with SNB-19 CNS; 92.8% in the test on PC-3 prostate; 55.3% in the test with SK-MEL-5 melanoma. Besides, the growth in the test with UACC-62 melanoma is 102%; in the test with LOX IMVI melanoma, 94.4%; with SK-MEL-28 melanoma, 108%; in the test with SK-MEL-2 melanoma it was 90.2%; with EKVX NSCLC it was 101%; in the test on SN12C renal it was 98.9%. Besides, the growth is 87% in the test on UO-31 renal; 92.8% in the test with TK-10 renal; 104% with ACHN renal; 97% with CAKI-1 renal; 96.1% in the test with A498 renal; 90% in the test on CCRF-CEM leukemia. For the same molecule, the growth with MOLT-4 leukemia was 97.6%.

In the case of `COc1ccc(NS(=O)(=O)c2ccc(C)cc2)c([N+](=O)[O-])c1`, the growth was 107% with HCT-15 colon; 107% in the test with HT29 colon; 105% in the test with SNB-75 CNS; 102% in the test with SNB-19 CNS; 97.5% in the test with PC-3 prostate; 96.8% with SK-MEL-5 melanoma. Also, the growth in the test with UACC-62 melanoma is 86%; in the test with LOX IMVI melanoma it was 95.2%; in the test with SK-MEL-28 melanoma it was 107%; in the test on SK-MEL-2 melanoma it was 110%; with EKVX NSCLC, 101%; in the test on SN12C renal, 88.2%. Also, the growth in the test with UO-31 renal was 86.3%; with TK-10 renal, 99.7%; in the test on ACHN renal, 95.4%; in the test with CAKI-1 renal, 98.2%; in the test on A498 renal it was 80%; with CCRF-CEM leukemia, 97%. For the same molecule, the growth in the test with MOLT-4 leukemia was 96.3%.

For the molecule `COc1ccc(/C=C/C(=O)c2ccc(Nc3ncnc4ccccc34)cc2)cc1OC`, the growth in the test with HCT-15 colon is 75.9%; with HT29 colon, 13.9%; with SNB-75 CNS, 92.2%; in the test on SNB-19 CNS, 79.1%; with PC-3 prostate, 65.4%; in the test with SK-MEL-5 melanoma it was 91.9%. In addition, the growth is 87.1% in the test with UACC-62 melanoma; 44.2% with LOX IMVI melanoma; 98.1% with SK-MEL-28 melanoma; 124% with SK-MEL-2 melanoma; 78.3% in the test on EKVX NSCLC; 88.5% in the test with SN12C renal. Also, the growth in the test with UO-31 renal was 71.2%; with TK-10 renal, 98.8%; with ACHN renal, 88.8%; with CAKI-1 renal, 75.6%; in the test on A498 renal it was 77.6%; with CCRF-CEM leukemia, 49.7%. Moreover, in the test with MOLT-4 leukemia, the growth is 48.2%.

`N#C/C(=C\c1ccc(Br)cc1)n1nnc2cccc(F)c21`: the growth in the test on HCT-15 colon is 1.81% (active); in the test with HT29 colon it was 11.8%; in the test on SNB-75 CNS, -24.8% (active); with SNB-19 CNS, 25.6%; in the test with PC-3 prostate, 29%; in the test on SK-MEL-5 melanoma it was 1.82% (active). The growth with UACC-62 melanoma was 22.7%; with LOX IMVI melanoma, -56.3% (active); in the test with SK-MEL-28 melanoma, 49.5%; in the test with SK-MEL-2 melanoma it was 22.3%; in the test on EKVX NSCLC it was 61.8%; in the test with SN12C renal, 4.62% (active). Besides, the growth was 2.69% (active) in the test on UO-31 renal; 15.6% in the test with TK-10 renal; 20.2% in the test on ACHN renal; 18.2% with CAKI-1 renal; -2.73% (active) in the test on CCRF-CEM leukemia; 1.33% (active) in the test on MOLT-4 leukemia.

Turning to `COc1cc(COC(=O)CCCCC[P+](c2ccccc2)(c2ccccc2)c2ccccc2)c(OC)c2c1OCO2`, the growth was 99.3% with HCT-15 colon; 32.3% in the test with HT29 colon; 59.9% in the test with SNB-75 CNS; 55.5% in the test with SNB-19 CNS; 44.9% in the test on PC-3 prostate; 3.32% (active) in the test with SK-MEL-5 melanoma. For the same molecule, the growth was 46.9% in the test on UACC-62 melanoma; 35.6% with LOX IMVI melanoma; 51.4% in the test on SK-MEL-28 melanoma; 68.4% in the test on SK-MEL-2 melanoma; 73% in the test on EKVX NSCLC; 51% in the test on SN12C renal. The growth in the test with UO-31 renal is 91.4%; in the test on TK-10 renal it was 75.6%; with ACHN renal, 98.5%; in the test on CAKI-1 renal, 72.7%; in the test with A498 renal it was 52.5%; with MOLT-4 leukemia, 93.3%.

For the molecule `FC(F)(F)c1cccc(Oc2ccc(Nc3ncnc4ccc(OCCCN5CCOCC5)cc34)cc2Cl)c1`, the growth in the test with HCT-15 colon was -40.4% (active); with HT29 colon it was 5% (active); in the test with SNB-75 CNS, 75.2%; with SNB-19 CNS, 61.1%; with U251 CNS it was 40.3%; in the test on PC-3 prostate, 49.1%. In addition, the growth in the test on SK-MEL-5 melanoma is 59.2%; in the test on UACC-62 melanoma, 76.1%; with LOX IMVI melanoma, -36% (active); in the test on SK-MEL-28 melanoma, 21.3%; in the test on SK-MEL-2 melanoma, 82.7%; in the test with EKVX NSCLC, 32.7%. Besides, the growth is 21.6% in the test on UO-31 renal; 23.9% in the test with ACHN renal; 35.6% in the test on CAKI-1 renal; 63.1% in the test on A498 renal; -16.4% (active) in the test with CCRF-CEM leukemia; 34.3% with MOLT-4 leukemia.

Regarding `COc1ccc(/C=C/c2n[nH]c3ccc(N4CCOC4=O)cc23)cc1`, the growth in the test with HCT-15 colon is 10.1%; in the test with HT29 colon, -18.6% (active); in the test with SNB-75 CNS it was -11.1% (active); with SNB-19 CNS, 18.2%; in the test on PC-3 prostate, 18.5%; in the test with SK-MEL-5 melanoma, 11.7%. The growth was 16.5% in the test on UACC-62 melanoma; 1.88% (active) in the test on LOX IMVI melanoma; 33.5% in the test with SK-MEL-28 melanoma; 11.7% with SK-MEL-2 melanoma; 8.71% (active) in the test on EKVX NSCLC; 24% in the test with SN12C renal. Also, the growth in the test with UO-31 renal is -45.7% (active); with TK-10 renal it was -9.71% (active); in the test on ACHN renal it was 6.86% (active); in the test with CAKI-1 renal, 4.59% (active); with A498 renal it was -19.6% (active); in the test with CCRF-CEM leukemia it was -17% (active). Besides, the growth in the test on MOLT-4 leukemia was 4.38% (active).
